Test results: PubChem BioAssay (NCI)
Compounds without any hit were thinned out: in the full panel of roughly 83,000, 20% have a hit.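 Growth was measured after 48 h exposure to one concentration of compound in 96-well plates. Values under 10 count as active.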 A number with no mark means an inactive call. Active and inactive are the calls of the source.

What was measured:
Assay in all cases: NCI-60 one-dose screen, 48 h (100 = growth as untreated, 0 = no growth, -100 = all killed)
Details in all cases: 10 µM unless noted
[1] = tested on: NCI-H23 lung
[2] = tested on: NCI-H226 lung
[3] = tested on: NCI-H322M lung
[4] = tested on: HOP-62 NSCLC
[5] = tested on: NCI-H460 lung
[6] = tested on: HOP-92 NSCLC
[7] = tested on: NCI-H522 lung
[8] = tested on: A549/ATCC NSCLC
[9] = tested on: 786-0 renal
[10] = tested on: COLO 205 colon

Structure (SMILES) | growth [1] | growth [2] | growth [3] | growth [4] | growth [5] | growth [6] | growth [7] | growth [8] | growth [9] | growth [10]
COc1cc(C2C3=C(COC3=O)N(CCO)c3cc4c(cc32)OCCO4)cc(OC)c1OC (stereo not given) | 14.5% | 13.5% | 36.9% | 15.4% | 1.13% (active) | 26.8% | -10% (active) | 11.9% | 1.83% (active) | -85.9% (active)
Oc1c(CN2CCCC2)cc(COCc2ccccc2)c2cccnc12 | 31.3% | 18.1% | 16.7% | 1.77% (active) | 3.04% (active) | 14.7% | -2.04% (active) | 8.85% (active) | 5.96% (active) | 71.4%
CCOc1ccc(/C=N\N=C\c2ccc(OCC)cc2)cc1 | 79.5% | 89.1% | 99.1% | 93% | 51.7% | 84.4% | 51.9% | 94.2% | 105% | 96.6%
CCCNc1nc2ccccc2c2c(=O)c3cccc(Cl)c3sc12 | 74.1% | 84.9% | 89.6% | 88.3% | 78.7% | 89.5% | 82.3% | 94% | 110% | 94.7%
Nc1c(C(=O)Nc2ccncc2)sc2nc3c(cc12)CCCCC3 | 61.8% | 72.3% | 99.9% | 81.8% | 81.6% | 73% | 73.9% | 89.5% | 79.1% | 86.5%
CCCCn1sc(=O)n(Cc2ccc(CNC(=O)OCc3ccc4c(Br)cc(Br)c(O)c4n3)cc2)c1=O | 36.1% | 31.6% | 46% | 27.1% | 4.44% (active) | 37.8% | -7.12% (active) | 18.9% | 92.2% | 114%
CCCCCSB(SCCCCC)c1ccccc1 | 99.9% | 102% | 103% | 90% | 112% | 105% | 88.3% | 92.4% | 103% | 106%
O=C1CC2C=CCN2C=C1NC(=O)C1CCCCC1 (stereo not given) | 97.4% | 104% | 100% | 102% | 112% | 115% | 89.7% | 97.5% | 99.5% | 105%
C=C1C(=O)O[C@H]2[C@H]1CC/C(COC(=O)NCCCCCCCCNC(=O)OC/C1=C/CC[C@@]3(C)O[C@H]3[C@H]3OC(=O)C(=C)[C@@H]3CC1)=C\CC[C@@]1(C)O[C@@H]21 | -53.6% (active) | -84.2% (active) | -26.4% (active) | -38.2% (active) | -51.1% (active) | -83.2% (active) | -68.7% (active) | 2.89% (active) | -89.9% (active) | -64.9% (active)
CCN(CCO)CC(C)Nc1ccc([N+](=O)[O-])c2sc3ccccc3c(=O)c12 (stereo not given) | 40.2% | 14.4% | 15.6% | 36.9% | 9.73% (active) | -0.953% (active) | 15.3% | 12.2% | 34.3% | 15%
CC/C(Cc1ccccc1)=C(\c1ccc(OCCN2CCCCCC2)cc1)c1ccc(OC(=O)NCc2ccccc2)cc1 | 74.9% | 90% | 96.6% | 82.8% | 5.51% (active) | 56% | 84.7% | 64.4% | 58.4% | -24.2% (active)
O=C(CCCCCCCCC(=O)N/N=C\c1cc(Cl)ccc1O)N/N=C\c1cc(Cl)ccc1O | 47.9% | 15.4% | 41.1% | 30.7% | 7.22% (active) | 47.6% | 34.3% | 38.2% | 16.3% | 36.9%
COc1cc2c(cc1O)[C@@]1(C)[C@H](c3ccccc3Br)OC(=O)N1CC2 | 94.3% | 83.9% | 116% | 97.3% | 96.5% | 82.8% | 75.5% | 79.6% | 104% | 117%
COc1cc2ncnc(Nc3ccc(F)c(Cl)c3)c2cc1OCC(=O)N1CCN(c2ccc(F)cc2)CC1 | 97% | 96.3% | 36.5% | 95.2% | 101% | 87.9% | 72.2% | 79.7% | 79% | 101%
CN1CCN(CCCOC(=O)c2c3c(n4ccccc24)C(=O)c2ncccc2C3=O)CC1 | -30.6% (active) | 15.7% | 28.5% | -34.9% (active) | -15.1% (active) | 14.8% | -87.1% (active) | -47.9% (active) | 1.4% (active) | -93.2% (active)
C=CC(C)(O)CC/C=C(\CO)C(=O)OC1C(C)OC(O[C@](C)(C=C)CC/C=C(\CO)C(=O)O[C@H]2C[C@@]3(C(=O)OC4OC(CO)C(O)C(O)C4OC4OC(C)C(OC5OC(CO)C(O)C5O)C(OC5OC(CO)C(O)C(O)C5O)C4O)C(CC2(C)C)C2=CCC4[C@@]5(C)CC[C@H](OC6OC(COC7OC(C)C(O)C(O)C7OC7OCC(O)C(O)C7O)C(O)C(O)C6NC(C)=O)C(C)(C)C5CC[C@@]4(C)[C@]2(C)C[C@H]3O)C(O)C1O (stereo not given in full) | 11.9% | 2.06% (active) | -78.4% (active) | -66.9% (active) | 57.8% | -46.2% (active) | -58.8% (active) | -37.5% (active) | -77.5% (active) | -69.3% (active)
COc1ccc(C2=C/C(=C\c3ccc(Cl)cc3)C(=O)N2/N=C/c2ccc(Cl)cc2)cc1 | 103% | 93.1% | 89.7% | 97.8% | 106% | 72.8% | 73.9% | 80.7% | 103% | 96.9%
CCCCN1C(=O)/C(=c2\sc3n(c2=O)NC2C(N=3)N(CC)C(=O)N2CC)c2ccccc21 (stereo not given) | 46.9% | 70.4% | 69.9% | 71.7% | 35.3% | 60% | 21.4% | 36.6% | 53.6% | 24.9%
COc1cccc(OC)c1Oc1c(-c2nc3ccccc3s2)c(C)nn1-c1ccccc1 | 74.4% | 79.9% | 65.6% | 70.4% | 78.8% | 62.2% | 68.3% | 67.4% | 91.4% | 98.4%
Cc1cc(C(=O)Nc2cc(Nc3ncccc3-c3ncnc4nc[nH]c34)ccc2F)cc(C(F)(F)F)c1 | 25.2% | 39.9% | 106% | 38.5% | 48.8% | -5.43% (active) | 63.1% | 55.7% | 63.5% | 13.4%
O=C1CCC(C(=O)NN(c2ccccc2)c2ccccc2)N1 (stereo not given) | 108% | 96.3% | 107% | 101% | 101% | 69.6% | 96.5% | 103% | 48.9% | 111%
CCN(CC)CCN(CCN(CC)CC)c1ccccc1 | 93% | 94.6% | 103% | 98.5% | 107% | 67.3% | 79% | 93.1% | 67.4% | 97.8%
CC/C=C\C/C=C/C=C1/C(=O)C=C[C@@H]1C/C=C\CCCC(=O)OC | 24.9% | 55.7% | 95.8% | 36.1% | 76.2% | 42.4% | -32.3% (active) | 80.8% | -15% (active) | 14.1%
O=C(Nc1ncc(Cc2ccccc2Cl)s1)c1cccs1 | 80.3% | 85.1% | 78% | 66.6% | 57.7% | 58.6% | 51.9% | 54.1% | 86.1% | 85.8%
CCCC(O)Cn1ncc(C(=O)OCC)c1NC(=O)NCc1cccc(F)c1 (stereo not given) | 91.2% | 112% | 93% | 100% | 107% | 71.3% | 58.6% | 88.4% | 73.4% | 111%
C[C@@H]1CC[C@@]2(OC1)O[C@H]1C[C@H]3[C@@H]4CC=C5C[C@@H](O[C@@H]6O[C@H](CO)[C@@H](O[C@@H]7O[C@@H](CO)[C@H](O)[C@H]7O)[C@H](O)[C@H]6O[C@@H]6O[C@@H](C)[C@H](O)[C@@H](O)[C@H]6O)CC[C@]5(C)[C@H]4CC[C@]3(C)[C@H]1[C@@H]2C | -95.5% (active) | -51.8% (active) | -87.7% (active) | 6.56% (active) | -93.7% (active) | -67.2% (active) | -41.4% (active) | -96.8% (active) | -89.6% (active) | -89.9% (active)
